The source of these data is PubChem BioAssay (NCI).

The nature of test [1]: NCI Yeast Anticancer Drug Screen. Data for the rad50 strain (AID 155).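 Further: 0% = growth of vehicle-only cultures of the same strain.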 Particulars: S. cerevisiae rad50 strain growth inhibition; at 50.0 µM; stronger effect = higher value. The essentials:
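Inhibition values express reduced yeast growth in compound-treated cultures relative to vehicle-treated controls.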

The nature of test [2]: NCI Yeast Anticancer Drug Screen. Data for the mec2-1 strain (AID 157). Particulars: S. cerevisiae mec2-1 strain, at 50.0 µM, stronger effect = higher value. The essentials:
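Using mec2-1 yeast: add compound, measure growth, express inhibition versus vehicle-treated cultures.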

Test [3] in a line: NCI Yeast Anticancer Drug Screen. Data for the sgs1 mgt1 strain (AID 161).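 Further: 0% = growth of cultures given vehicle only.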 The following applies: S. cerevisiae sgs1 mgt1 strain, at 50.0 µM, stronger effect = higher value. In outline:
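Compounds are added to genetically altered yeast, and growth is compared with cultures given vehicle alone to give percent inhibition.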

Test [4] can be described thus: NCI Yeast Anticancer Drug Screen. Data for the cln2 rad14 strain (AID 165).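 Further: 0% = growth equal to vehicle treated cultures.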 The following applies: S. cerevisiae cln2 rad14 strain, at 50.0 µM, stronger effect = higher value. The essentials:
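Yeast strain cln2 rad14, bearing defects in cell cycle control and DNA repair, serves as the test system; values reflect growth inhibition compared with vehicle.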

The nature of test [5]: NCI Yeast Anticancer Drug Screen. Data for the bub3 strain (AID 167). Particulars: S. cerevisiae bub3 mutant strain, at 50.0 µM, stronger effect = higher value. The essentials: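 Steps: expose the mutant yeast strain to compound; grow alongside vehicle-treated cultures; measure growth; express inhibition against the vehicle cultures.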
A short description of test [6]: NCI Yeast Anticancer Drug Screen. Data for the mlh1 rad18 strain (AID 175). The following applies: S. cerevisiae mlh1 rad18 strain growth inhibition; at 50.0 µM; stronger effect = higher value. The essentials: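 Steps: expose repair-defective yeast to compound; measure growth; express inhibition against vehicle-treated controls.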

Structures are written as SMILES. This is part of a sample that, as a whole, favours compounds with a hit. Of some 79,000 tested, about 15% had one in any assay. A number with no mark means an inactive call. Active and inactive are the calls of the source. No stated cut-off is given here; in the data, active means growth inhibition above about 70%; inactive means the rest.

As to `CCCCCCCCCCCCCCNC(=O)CCl`, the growth inhibition is 14.8% in test [1]; -17.5% in test [2]; -5.8% in test [3]; -8.5% in test [4]; -9.25% in test [5]; -16.2% in test [6].

On to `O=S(=O)(Nc1cccc(Cl)c1)c1ccc(F)cc1`, for which the growth inhibition was -8.45% in test [1]; -11.2% in test [2]; -13.2% in test [3]; -5.4% in test [4]; -11.3% in test [5]; 2.5% in test [6].

As for `Cc1ccc(-n2nc(C)cc2C)nn1`, the growth inhibition was -3.55% in test [1]; 11.2% in test [2]; -9.75% in test [3]; -25.7% in test [4]; 26.6% in test [5]; -13.8% in test [6].

For the molecule `COc1ccc(NS(=O)(=O)c2ccc(NCc3c4ccccc4nc4cc(Cl)ccc34)cc2)nn1`, the growth inhibition is 20.2% in test [1]; 45% in test [2]; 9.65% in test [3]; -30.8% in test [4]; -8.3% in test [5]; 37.5% in test [6].

For `Nc1c(Cl)cc(C(=O)NC2CC2)cc1Cl`, the growth inhibition in test [1] was -13.1%; in test [2] it was -27.8%; in test [3], -11.2%; in test [4] it was -4.8%; in test [5], -26.6%; in test [6], -24.9%.

Regarding `C/C=C(/C=O)[C@@H]1CC2c3c(c4ccccc4n3[C@@H](O)C1)CCN2C` (some centres undefined), the growth inhibition was -5.45% in test [1]; -17.6% in test [2]; -4.4% in test [3]; -1.1% in test [4]; -33.2% in test [5]; -16.6% in test [6].

As for `Fc1ccc(C(c2ccc(F)cc2)C(F)(F)F)cc1`, the growth inhibition is 8.65% in test [1]; -20.3% in test [2]; 24.9% in test [3]; 10.8% in test [4]; 13.7% in test [5]; 13.4% in test [6].

In the case of `COC(=O)CCc1c[nH]c2ccc(N)cc12`, the growth inhibition was -12.8% in test [1]; -31.2% in test [2]; -14.8% in test [3]; 18.2% in test [4]; -14.5% in test [5]; -13.7% in test [6].

On to `COC(=O)/C=C(/C)c1ccccc1`, for which the growth inhibition was 1.7% in test [1]; 2.3% in test [2]; 0.9% in test [3]; 5.65% in test [4]; 1.45% in test [5]; -3.5% in test [6].

For `CCCC1CC(=O)NC1C(=O)O` (centres undefined), the growth inhibition in test [1] is -8.75%; in test [2], -7.85%; in test [3], -6.85%; in test [4], -21.9%; in test [5], -5.25%; in test [6], -24.4%.

`COc1ccc(CCc2cc(OC)c(O)c(OC)c2)cc1`: the growth inhibition was 18.5% in test [1]; 14.8% in test [2]; 36% in test [3]; 19% in test [4]; 30.1% in test [5]; 41% in test [6].

Take `CC(=O)NC(c1ccc(F)cc1)(c1ccc(F)cc1)C(F)(F)F`: the growth inhibition in test [1] was 40.4%; in test [2], 11.1%; in test [3] it was 42.2%; in test [4] it was 35.6%; in test [5], 43%; in test [6], 40.9%.

For the molecule `COC(=O)c1ccc(C=O)[nH]1`, the growth inhibition in test [1] was 8%; in test [2], -22.1%; in test [3] it was 0.55%; in test [4], -10.5%; in test [5], 4.7%; in test [6], 7.25%.

Take `N#CCCN(CCc1ccccn1)CN1C(=O)c2ccccc2C1=O`: the growth inhibition in test [1] is 10%; in test [2], -4.85%; in test [3] it was -3.75%; in test [4], -7.45%; in test [5], 3.25%; in test [6] it was -13.2%.

For `CC(Cl)S(N)(=O)=O` (centres undefined), the growth inhibition in test [1] was -11.7%; in test [2] it was -11.7%; in test [3], -19.2%; in test [4], -6.45%; in test [5], 7.45%; in test [6], 2.15%.

Consider `c1ccc(COC2NCCN2Cc2ccccc2)cc1` (centres undefined), for which the growth inhibition in test [1] was -29.6%; in test [2], -20.5%; in test [3] it was -10.7%; in test [4], 6.8%; in test [5], -55.5%; in test [6] it was -7.85%.

As to `COC(=O)c1cccc2ccc3cccc(C=O)c3c12`, the growth inhibition in test [1] was -29.4%; in test [2] it was 6.6%; in test [3] it was -5.9%; in test [4], -30.8%; in test [5], 12.2%; in test [6], -14.5%.

In the case of `Clc1nc(Sc2ccc(Br)cc2)c(Cl)c(Sc2ccc(Br)cc2)n1`, the growth inhibition was -18.9% in test [1]; -2.3% in test [2]; 8.05% in test [3]; -0.8% in test [4]; 1.5% in test [5]; -17.6% in test [6].

Consider `Cc1ccc2ccccc2c1Cc1c(C=O)[nH]c(=S)[nH]c1=O`, for which the growth inhibition is 94.7% (active) in test [1]; 90.8% (active) in test [2]; 97% (active) in test [3]; 82.5% (active) in test [4]; 90.5% (active) in test [5]; 98.8% (active) in test [6].
